Source: PubChem BioAssay (National Center for Advancing Translational Sciences (NCATS))
In the library only some 19% were active in any assay of this set; here they are far more common.
HepG2 tox: counter-screen for TGF-b inhibitors: cytotoxicity in HepG2 cells. HepG2 CAGA-GFP viability, ATP luminescence, 18 h. Potency, µM (highest dose often 46.1 µM), without a hit: top-dose activity change, negative = cytotoxicity, usual class: cytotoxic. actives 0.76% (n = 410,000); also: potency is read from the fitted curve at half-maximal effect
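HepG2 CAGA-GFP cells (1000/well, DMEM with 1% FBS) received compound, then TGF-beta at 500 pg/mL final, and were incubated 18 hours at 37 degrees C. Viability was read by CellTiter-Glo luminescence. Media-only wells were set as complete cell-killing and DMSO as no toxicity.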
DT40 TDP1 CPT: growth inhibition of DT40 Tdp1-/-;hTDP1 cells with camptothecin (screen for TDP1 inhibitors); AID 686979; chicken DT40 Tdp1-/-;hTDP1 cells + 20 nM CPT, ATP luminescence, 48 h; actives 12% (n = 420,000); Potency, µM (doses to about 46.2 µM), for inactives: at the top dose activity change, negative = growth inhibition, most hits filed as inhibitors; also: potency is read from the fitted curve at half-maximal effect; % is scaled to controls: 0 for no effect and ±100 for the full control effect; nearly all actives have a fitted effect of over 55% in size
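Chicken DT40 Tdp1-/- cells stably complemented with human TDP1 were seeded at 400 cells/well in medium containing 20 nM camptothecin, exposed to pin-transferred compounds, and grown at 37 °C for at least 48 hr. Viability was read as ATP luminescence.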
TDP1 cell noCPT: qHTS for Inhibitors of human tyrosyl-DNA phosphodiesterase 1 (TDP1): qHTS in cells in absence of CPT; DT40 Tdp1-/- hTDP1 cells, no CPT, ATP luminescence, 48 h; actives 15% (n = 420,000); Potency, µM (doses to about 46.2 µM), for the others: at the top dose activity change, negative = growth inhibition, hits mostly inhibitors; AID 686978, 2013; also: potency is read from the fitted curve at half-maximal effect; % is scaled to controls: 0 for no effect and ±100 for the full control effect; nearly all actives have a fitted effect of over 55% in size
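Camptothecin absent (DMSO only). Human TDP1-complemented DT40 knockout cells, 400 cells/well, 37 °C for minimum 48 hr; ATP measured via CellTiter-Glo, 30 min dark incubation, luminescence.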
TGFb inhibitor: inhibitors of TGF-b signaling. AID 588855. HepG2 CAGA-GFP TGF-b/SMAD3 reporter, GFP fluorescence, 18 h; TGF-beta stimulated, 500 pg/mL final. actives 1.2% (n = 410,000). Potency, µM (series often up to 46.1 µM), without a hit: at the top dose activity, negative = inhibition, hits mostly inhibitors; also: potency is read from the fitted curve at half-maximal effect; % is scaled to controls: 0 for no effect and ±100 for the full control effect; nearly all actives have a fitted effect of over 65% in size
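Using HEPG2 CAGA-GFP reporter cells at 1000 cells/well, we pinned test compounds, stimulated with recombinant TGF-beta (500 pg/mL final) and measured total well GFP after 18 h.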
S-ASM inh: inhibitors of human secretory acid sphingomyelinase; P17405; placental ASM, HMU-PC fluorogenic substrate, 60 min; Potency, µM (series often up to 57.5 µM), without a hit: at the highest dose activity change, negative = inhibition, actives largely listed as inhibitors; actives 0.006% (n = 340,000); AID 504937; also: potency is read from the fitted curve at half-maximal effect
Target sequence (P17405 47-631 limits assumed): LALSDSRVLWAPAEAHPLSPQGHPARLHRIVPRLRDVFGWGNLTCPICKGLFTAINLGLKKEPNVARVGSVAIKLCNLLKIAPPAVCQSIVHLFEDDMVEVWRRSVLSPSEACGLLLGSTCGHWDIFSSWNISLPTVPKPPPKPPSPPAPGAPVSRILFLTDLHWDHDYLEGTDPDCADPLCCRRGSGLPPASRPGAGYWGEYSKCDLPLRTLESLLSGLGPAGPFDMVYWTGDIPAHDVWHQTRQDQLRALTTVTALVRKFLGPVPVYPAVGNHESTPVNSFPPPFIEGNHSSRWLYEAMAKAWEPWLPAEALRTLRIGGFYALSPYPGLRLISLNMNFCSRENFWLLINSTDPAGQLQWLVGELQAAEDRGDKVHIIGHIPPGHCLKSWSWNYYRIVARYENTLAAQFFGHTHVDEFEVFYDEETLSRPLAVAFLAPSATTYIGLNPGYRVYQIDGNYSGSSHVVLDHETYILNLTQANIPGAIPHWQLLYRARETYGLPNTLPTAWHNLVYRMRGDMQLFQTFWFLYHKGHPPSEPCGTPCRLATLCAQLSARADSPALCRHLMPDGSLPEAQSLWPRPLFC
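Fluorogenic HMU-PC substrate (9 uM final) is turned over by placental ASM in 60 min at 37 C after a 10 min compound preincubation. Reaction ended by alkaline stop (pH 10), with fluorescence read at 386/447 nm.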
IL-1B inflam inh: blocks inflammasome-driven IL-1 beta release; actives 4.7% (n = 360,000); activity change, % at 57.5 µM; THP-1 LPS/ATP IL-1B secretion, AlphaLISA, 16 h; stronger effect = lower value; AID 743279; in the data active = activity change below about -50%; inconclusive = mostly about -30% to -49%; also: % is scaled to controls: 0 for no effect and ±100 for the full control effect
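Secreted IL-1B measured by AlphaLISA bead assay after 16 h compound exposure of THP-1 cells; compounds (final up to 57.5 uM) added 1 h before LPS (250 ng/mL) and ATP (1.25 mM) stimulation; lower signal means less secretion.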
The depositor's hits bear a star; ? = inconclusive; nt = not tested or not shown; ! = not active in a repeat; [ ] = dose if it differs, or a comment. Unless noted, calls follow the shape of the dose curve; as a rule, active = well fitted curve in the direction sought with a large enough effect; inconclusive = small, poorly fitted or top-dose-only effect, or another doubt; inactive = no such curve, though single readings can be large; an effect the other way counts as inactive or inconclusive.

SMILES | HepG2 tox | DT40 TDP1 CPT | TDP1 cell noCPT | TGFb inhibitor | S-ASM inh | IL-1B inflam inh
C=CCN1C(=O)NC(=O)/C(=C\c2ccc(-c3ccccc3[N+](=O)[O-])o2)C1=O | -10% | ? | 18µM* | ? | -9% | -100*
COC(=O)C1=C(c2ccc(-c3ccccc3)c(F)c2)C[C@@H]2CC[C@H]1N2C(=O)NCCCOC(C)C | -46% | 15µM* | 13µM* | ? | -13% | -10
CCOC(=O)[C@]12Cc3cc(C)ccc3[C@H]1N(Cc1ccccc1)C(=O)c1ccccc12 | -21% | 10µM* | 15µM* | 10µM* | -7% | -3
Cc1cccc(N2CCN(C(=O)CCS(=O)(=O)c3ccc4c(c3)oc(=O)n4C)CC2)c1C | -28% | ? | ? | ? | -1% | -15
COC(=O)C1=C(c2c(C)noc2C)C[C@@H]2CC[C@H]1N2C(=O)NC1Cc2ccccc2C1 | -5% | 1% | -13% | 1% | -1% | 16
O=Cc1cn(Cc2c(F)cccc2Cl)c2ccccc12 | -6% | ? | ? | 3.5µM* | -4% | -24
CC(C)Oc1ccc(C(=O)Nc2ccc3c(c2)CCCN3C(=O)c2cccs2)cc1 | -27% | 12µM* | 6.5µM* | -12% | nt | nt
C[C@]12CC[C@H](O)CC1=CCC1C2CC[C@]2(C)C(=O)CC[C@@H]12 (stereo partly specified) | nt | 30µM* | 30µM* | nt | nt | nt
Cc1cccc(C)c1N1CCN(c2c(C)cccc2C)CC1 | -1% | 1% | 0% | 7% | 1% | 14
CCCCNC(=O)c1cc(-c2cccnc2)nc2ccc(S(=O)(=O)NCCCC)cc12 | -5% | 21µM* | ? | 6% | nt | nt
COC(=O)C1=C(c2c(C)noc2C)C[C@@H]2CC[C@H]1N2C(=O)NCc1ccco1 | 7% | 1% | -2% | 2% | 0% | 11
CCOc1cc2c(cc1OCC)-n1cccc1C(c1cccc(OCC)c1O)NC2 (stereo unspecified) | -21% | ? | 16µM* | 0% | -2% | -19
COC(=O)c1ccccc1C(=O)c1ccc(OCCN2CCCCC2)cc1 | nt | ? | -28% | nt | nt | nt
CC(=O)C(Sc1ncnc2c1nnn2-c1ccc(F)cc1)C(=O)N(C)C (stereo unspecified) | 10% | 21µM* | 21µM* | -12% | -2% | -30
ClC(Cl)(Cl)Cl | nt | -2% | -6% | nt | nt | nt
CCOC(=O)C(NC(=O)CCl)(Nc1ccc(C(O)(C(=O)OCC)C(F)(F)F)cc1)C(F)(F)F (stereo unspecified) | -7% | ? | ? | -8% | 1% | -89*
CC(C)[C@]1(O)[C@@H](OC(=O)c2ccc[nH]2)[C@@]2(O)[C@@]3(C)C[C@]4(O)O[C@@]5([C@H](O)[C@@H](C)CC[C@]35O)[C@@]2(O)C41C | -15% | -12% | ? | -3% | nt | nt
CCOc1cc2c(cc1OCC)-n1cccc1C(c1ccc(C)cc1C)NC2 (stereo unspecified) | -17% | ? | ? | ? | -2% | -90*
CN(C)CCCCCCN(C)C (tested in a mixture with another compound) | nt | -6% | 3% | nt | nt | nt
Cc1cc(NC(=O)CCl)nn1C | -24% | 23µM* | 15µM* | -4% | 5% | -101*
Cc1nn(Cc2ccccc2)c(C)c1C=C1C(=O)NC(=O)NC1=O | -9% | 7% | -2% | 11% | -1% | -106*
CCC(C(=O)Nc1ccccc1F)N1C(=O)CN=C(c2ccccc2)c2ccccc21 (stereo unspecified) | -21% | ? | 23µM* | -3% | nt | nt
Fc1ccc2c(c1)nnn2C1CCN(Cc2c(Cl)cccc2Cl)CC1 | -13% | 18µM* | 18µM* | -7% | 1% | -3
COc1ccc(OC)c(N2C(=O)NC(=O)C3(Cc4cc(C)ccc4N(C)C3)C2=O)c1 (stereo unspecified) | -17% | ? | ? | 8% | 3% | 7
Cc1cccc(-n2c(/C=C\c3cccc(Br)c3)nc3ccccc3c2=O)c1 | -13% | ? | ? | -28% | nt | nt
SMILES | HepG2 tox | DT40 TDP1 CPT | TDP1 cell noCPT | TGFb inhibitor | S-ASM inh | IL-1B inflam inh
C[C@]12C[C@@H](O)[C@H](O)CC1=CCC1C2CC[C@]2(C)C(=O)CCC12 (stereo partly specified) | 4% | -6% | 4% | 2% | 2% | 16
COC(=O)C1=C(c2ccccc2)C[C@@H]2CC[C@H]1N2C(=O)NCCO | -3% | 13% | 0% | ? | 2% | 9
O=C(CC1CCCCC1)c1c(O)c2ccccc2oc1=O | -33% | 18µM* | ? | -38% | -4% | 16
COC(=O)C1=C(c2ccc(C(C)=O)cc2)C[C@@H]2CC[C@H]1N2C(=O)NCc1ccc(C(F)(F)F)cc1 | -3% | ? | ? | 7% | -1% | 26
O[C@@H]1CCCC[C@@H]1N1CCC(c2ccccc2)CC1 | nt | -3% | 8% | nt | nt | nt
CC(C)OS(C)(=O)=O | -2% | 5% | 3% | 10% | -1% | -9
Cc1cccc(CCNCc2cc3ccc(C)cc3[nH]c2=O)c1 | -42% | 23µM* | ? | -1% | 21% | -12
N#Cc1cccc(NC(=O)N2CC[C@@]3(CCCN(C(=O)Oc4ccccc4)C3)C2)c1 | nt | -4% | ? | nt | nt | nt
COC12C(COC(N)=O)C3=C(C(=O)C(C)=C(N)C3=O)N1CC1C2N1C (stereo unspecified) | -66% | 0.052µM* | 0.065µM* | -29% | -4% | 6
C/C=C(\C)C(=O)N[C@@H](c1ccccc1)[C@@H](O)C(=O)O[C@H]1C[C@@]2(O)[C@@H](OC(=O)c3ccccc3)C3[C@](C)(C(=O)[C@H](O)C(=C1C)C2(C)C)[C@@H](O)C[C@H]1OC[C@@]31OC(C)=O (stereo partly specified) | 2% | 0.046µM* | 0.16µM* | 4% | 1% | 42
COc1ccc2cc(C(=O)C3CCCN(C4CCOCC4)C3)ccc2c1 (stereo unspecified) | -16% | 21µM* | 13µM* | 4% | 7% | -15
O=C1NC(=O)C(=Cc2ccccc2OCCOc2ccc([N+](=O)[O-])cc2)C(=O)N1 | -18% | ? | ? | -3% | -1% | ?
CCCCn1nnnc1C(c1ccc(OC)cc1)N1CCC2(CC1)C(=O)NCN2c1ccccc1 (stereo unspecified) | -36% | 18µM* | ? | ? | nt | -13
CC(C)c1cccc(O)c(=O)c1 | 4% | 6.5µM*! | 22µM* | 3% | 0% | 0
